# From PubChem BioAssay (Tox21)
# Values without a mark were called inactive. A call without a number means that no potency is given here. Activity calls are given as the source filed them. Unless noted, the call rests on the fitted dose curve; in most records, active means well fitted curve in the direction sought with a large enough effect in the repeat runs; inconclusive means weak or mixed curves; inactive means no such curve, though single readings can be large; an effect the other way counts as inactive or inconclusive.
# Legend:
# [1] = qHTS assay to identify small molecule antagonists of the thyroid receptor (TR) signaling pathway - cell viability counter screen (AID 743064); further: nearly all actives have a fitted effect of over 50% in size; further: potency means the concentration at half of the fitted maximal effect
# Method in brief: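 Counter screen for cytotoxicity: compound plus T3 (1 nM final) on GH3.TRE-Luc cells, 23.5 h at 37 °C, then fluorescence viability readout with CellTiter-Fluor.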
# [2] = tested on: thyroid hormone receptor (rat, GH3 cells); assay: qHTS assay to identify small molecule agonists of the thyroid receptor (TR) signaling pathway (AID 743066; calls by dose curve)
# [3] = qHTS assay to identify small molecule antagonists of the estrogen receptor alpha (ER-alpha) signaling pathway - cell viability counter screen (AID 743074; calls by dose curve;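 further: HEK293 cells carrying ER-alpha-UAS-bla reporter stimulated with 17beta-estradiol; nearly all actives have a fitted effect of over 45% in size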)
# [4] = biological target: Estrogen receptor (Homo sapiens) (UniProt P03372); assay: qHTS assay to identify small molecule agonists of the estrogen receptor alpha (ER-alpha) signaling pathway (AID 743075; calls by dose curve;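 further: HEK293 GripTite cells with ER-alpha and UAS-driven beta-lactamase reporter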; further: potency means the concentration at half of the fitted maximal effect)
# Chain of Estrogen receptor (Homo sapiens) (P03372 whole entry, looked up): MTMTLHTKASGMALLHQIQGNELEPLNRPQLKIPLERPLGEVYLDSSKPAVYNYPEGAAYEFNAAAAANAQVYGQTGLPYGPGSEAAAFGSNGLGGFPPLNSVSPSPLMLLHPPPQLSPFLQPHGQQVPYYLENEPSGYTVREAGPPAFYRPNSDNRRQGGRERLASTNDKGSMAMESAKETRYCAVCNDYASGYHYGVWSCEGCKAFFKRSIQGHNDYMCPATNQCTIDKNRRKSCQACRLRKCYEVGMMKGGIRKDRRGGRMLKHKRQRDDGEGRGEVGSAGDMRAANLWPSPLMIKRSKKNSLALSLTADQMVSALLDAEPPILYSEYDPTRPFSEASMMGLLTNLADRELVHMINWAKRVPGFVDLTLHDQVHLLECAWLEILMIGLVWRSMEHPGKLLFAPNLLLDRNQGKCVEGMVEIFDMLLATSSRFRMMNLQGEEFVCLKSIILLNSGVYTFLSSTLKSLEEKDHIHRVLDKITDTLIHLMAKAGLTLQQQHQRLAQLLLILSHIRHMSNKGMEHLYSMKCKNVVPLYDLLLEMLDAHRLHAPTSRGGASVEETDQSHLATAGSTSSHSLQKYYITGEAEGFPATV
# [5] = qHTS assay to identify small molecule antagonists of the estrogen receptor alpha (ER-alpha) signaling pathway using the BG1 cell line (AID 743080; calls by dose curve;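 further: BG1 cells stimulated with 17beta-estradiol alongside compound; nearly all actives have a fitted effect of over 25% in size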; further: potency means the concentration at half of the fitted maximal effect)
# Method in brief: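 Quantitative HTS on the Tox21 10K library: BG1 cells with endogenous ER-alpha and ERE-luciferase reporter, 17beta-estradiol stimulation, 21.5 h compound exposure, luminescence endpoint with parallel fluorescence cytotoxicity counter-read.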
# Aromatase (Homo sapiens) = Aromatase (Homo sapiens) (UniProt P11511); assay: qHTS assay to identify aromatase inhibitors (AID 743083); further: nearly all actives have a fitted effect of over 55% in size
# Chain of Aromatase (Homo sapiens) (P11511 whole entry, looked up): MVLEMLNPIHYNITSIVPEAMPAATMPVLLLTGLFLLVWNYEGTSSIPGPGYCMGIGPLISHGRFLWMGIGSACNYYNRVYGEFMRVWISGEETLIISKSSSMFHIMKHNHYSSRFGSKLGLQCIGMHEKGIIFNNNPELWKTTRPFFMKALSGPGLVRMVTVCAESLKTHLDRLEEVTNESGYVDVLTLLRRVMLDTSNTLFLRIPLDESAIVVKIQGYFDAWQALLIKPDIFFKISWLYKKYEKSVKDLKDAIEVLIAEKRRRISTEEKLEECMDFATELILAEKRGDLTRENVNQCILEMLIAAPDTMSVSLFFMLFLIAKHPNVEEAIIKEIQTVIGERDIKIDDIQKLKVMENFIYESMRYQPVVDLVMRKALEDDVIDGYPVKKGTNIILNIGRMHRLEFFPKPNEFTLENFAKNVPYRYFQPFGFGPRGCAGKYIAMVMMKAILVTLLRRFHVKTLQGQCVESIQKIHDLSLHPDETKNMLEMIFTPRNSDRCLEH
# [6] = qHTS assay to identify aromatase inhibitors - cell viability counter screen (AID 743084);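 further: cells stimulated with testosterone during compound exposure; nearly all actives have a fitted effect of over 55% in size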
# [7] = biological target: Aryl hydrocarbon receptor (Homo sapiens) (UniProt P35869); assay: qHTS assay to identify small molecule that activate the aryl hydrocarbon receptor (AhR) signaling pathway (AID 743085);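 further: HG2L7.5c1 human HepG2 liver cells with stably integrated DRE-driven firefly reporter; nearly all actives have a fitted effect of over 15% in size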
# Chain of Aryl hydrocarbon receptor (Homo sapiens) (P35869 whole entry, looked up): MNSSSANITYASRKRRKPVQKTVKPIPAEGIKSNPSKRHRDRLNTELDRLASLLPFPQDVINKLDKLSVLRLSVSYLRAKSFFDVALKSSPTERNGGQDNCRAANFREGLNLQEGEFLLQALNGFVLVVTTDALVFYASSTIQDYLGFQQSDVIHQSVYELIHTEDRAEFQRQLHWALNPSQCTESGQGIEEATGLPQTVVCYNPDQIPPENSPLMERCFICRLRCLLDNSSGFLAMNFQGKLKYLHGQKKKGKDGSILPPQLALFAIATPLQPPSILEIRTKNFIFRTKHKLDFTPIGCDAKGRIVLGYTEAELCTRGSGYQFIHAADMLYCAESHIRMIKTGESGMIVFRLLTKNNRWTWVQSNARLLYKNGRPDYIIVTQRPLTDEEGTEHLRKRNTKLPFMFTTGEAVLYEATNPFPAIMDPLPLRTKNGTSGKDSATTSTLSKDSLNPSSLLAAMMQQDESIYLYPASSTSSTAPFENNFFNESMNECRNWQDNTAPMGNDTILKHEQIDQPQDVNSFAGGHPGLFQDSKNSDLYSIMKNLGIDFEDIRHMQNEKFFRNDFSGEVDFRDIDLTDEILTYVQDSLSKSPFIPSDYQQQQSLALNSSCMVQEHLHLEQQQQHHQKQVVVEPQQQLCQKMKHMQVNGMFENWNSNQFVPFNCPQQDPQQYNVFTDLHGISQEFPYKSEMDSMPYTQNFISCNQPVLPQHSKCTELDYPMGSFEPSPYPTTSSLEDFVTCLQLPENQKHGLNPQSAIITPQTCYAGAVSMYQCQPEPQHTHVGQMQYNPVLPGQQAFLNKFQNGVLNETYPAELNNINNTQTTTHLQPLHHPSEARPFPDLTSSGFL
# Method in brief: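 Measured in HG2L7.5c1 cells: CellTiter-Fluor signal (30 min incubation, 37C) for viability, then luciferase luminescence (30 min, room temperature). Compound contact time was 24 h at 37C, following a 5 h pre-incubation.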
# [8] = qHTS assay to identify small molecule that activate the aryl hydrocarbon receptor (AhR) signaling pathway - cell viability counter screen (AID 743086);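 further: HepG2 liver cells carrying the AhR DRE luciferase reporter; nearly all actives have a fitted effect of over 45% in size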
# Method in brief: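 Cytotoxicity counter screen: CellTiter-Fluor signal (30 min, 37 C) in 4000 HepG2 cells/well carrying the DRE-luciferase reporter, following 24 h compound exposure at 37 C.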
# [9] = biological target: Peroxisome proliferator-activated receptor gamma (Homo sapiens) (UniProt P37231); assay: qHTS assay to identify small molecule agonists of the peroxisome proliferator-activated receptor gamma (PPARg) signaling pathway (AID 743094; active means well fitted activation curve with a large enough effect in the signal ratio in the repeat runs, not every such curve was filed as active; inconclusive means weak or mixed curves, or effect the other way; inactive means no such curve, though single readings can be large or run the other way; the % refers to the signal ratio)
# Chain of Peroxisome proliferator-activated receptor gamma (Homo sapiens) (P37231 whole entry, looked up): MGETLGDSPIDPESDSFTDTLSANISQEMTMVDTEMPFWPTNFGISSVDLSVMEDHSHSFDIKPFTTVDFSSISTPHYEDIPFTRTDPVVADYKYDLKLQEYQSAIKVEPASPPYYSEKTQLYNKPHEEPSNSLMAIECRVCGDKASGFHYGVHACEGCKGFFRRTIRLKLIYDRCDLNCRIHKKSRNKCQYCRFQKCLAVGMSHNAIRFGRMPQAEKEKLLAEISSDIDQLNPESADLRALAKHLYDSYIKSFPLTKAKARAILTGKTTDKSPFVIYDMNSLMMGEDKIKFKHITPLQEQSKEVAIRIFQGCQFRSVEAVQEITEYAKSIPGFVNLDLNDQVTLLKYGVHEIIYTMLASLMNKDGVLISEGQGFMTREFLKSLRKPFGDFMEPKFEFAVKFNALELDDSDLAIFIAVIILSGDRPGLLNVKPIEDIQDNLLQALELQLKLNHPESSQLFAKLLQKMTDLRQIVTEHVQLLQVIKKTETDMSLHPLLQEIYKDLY
# Method in brief: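 Following 5 h plating at 37C, PPARg-bla HEK293H cells receive compound or DMSO for 17 h; fluorescence intensity is recorded after LiveBLAzer B/G loading for 1 h at room temperature.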
# [10] = qHTS assay to identify small molecule antagonists of the peroxisome proliferator-activated receptor gamma (PPARg) signaling pathway - cell viability counter screen (AID 743194); settings: Potency: co-treated with 50 nM rosiglitazone; further: nearly all actives have a fitted effect of over 55% in size
# Method in brief: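 Viability was measured as CellTiter-Glo luminescence in GeneBLAzer PPARg UAS-bla HEK293H cells. These cells had been exposed 17 h at 37 C to compounds together with rosiglitazone at 50 nM final, with the beta-lactamase readout taken in the same wells.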
# [11] = qHTS assay for small molecule agonists of the antioxidant response element (ARE) signaling pathway (AID 743202; active means well fitted activation curve with a large enough effect in the signal ratio in the repeat runs, not every such curve was filed as active; inconclusive means weak or mixed curves, or effect the other way; inactive means no such curve, though single readings can be large or run the other way; the % refers to the signal ratio)
# Method in brief: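 Quantitative high-throughput format in HepG2 cells bearing an integrated ARE-beta-lactamase reporter. Compound exposure lasted 16 h at 37 C, and fluorescence was read 2 h after adding LiveBLAzer B/G substrate at room temperature.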
# [12] = qHTS assay for small molecule agonists of the antioxidant response element (ARE) signaling pathway - cell viability counter screen (AID 743203; calls by dose curve; further: nearly all actives have a fitted effect of over 55% in size)
# Method in brief: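 Compounds in DMSO were pinned onto ARE-bla HepG2 cells plated 5 hrs earlier at 2,000 cells/well. Sixteen hours later at 37C/5% CO2, CellTiter-Glo was added and luminescence measured after 30 min at room temperature.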
# [13] = qHTS assay for small molecule activators of the heat shock response signaling pathway - cell viability counter screen (AID 743209); further: nearly all actives have a fitted effect of over 50% in size
# Method in brief: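 Counter screen for cytotoxicity in HeLa HSE-bla reporter cells. Treatment was 5 h at 37 C; viability was detected by luminescent ATP assay (CellTiter-Glo) in the same wells as the beta-lactamase read.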
# [14] = qHTS assay for small molecule activators of the heat shock response signaling pathway (AID 743210; active means well fitted activation curve with a large enough effect in the signal ratio in the repeat runs, with a control signal flat, not every such curve was filed as active; inconclusive means weak or mixed curves; the % refers to the signal ratio;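 further: HeLa cells with beta-lactamase reporter driven by heat shock elements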)
# Method in brief: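 HeLa HSE-bla cells, overnight plating; cpd in DMSO 5 h, 37 C; LiveBLAzer B/G FRET substrate 2.5 h RT; fluorescence intensity read.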
# [15] = qHTS assay to identify small molecule antagonists of the estrogen receptor alpha (ER-alpha) signaling pathway using the BG1 cell line - cell viability counter screen (AID 743081);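 further: compound given together with 17beta-estradiol as the ER stimulus; nearly all actives have a fitted effect of over 45% in size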
# [16] = qHTS assay to identify small molecule antagonists of the thyroid receptor (TR) signaling pathway (AID 743065); further: nearly all actives have a fitted effect of over 55% in size; further: potency means the concentration at half of the fitted maximal effect
# Method in brief: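 Antagonism measured as loss of luciferase signal in GH3 cells stably carrying a TRE-luciferase reporter, co-treated with compound and T3 (1 nM final) for 23.5 h at 37 C. Viability was read in the same well by CellTiter-Fluor.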
# [17] = biological target: Peroxisome proliferator-activated receptor gamma (Homo sapiens) (UniProt P37231); assay: qHTS assay to identify small molecule antagonists of the peroxisome proliferator-activated receptor gamma (PPARg) signaling pathway (AID 743191; calls by dose curve; further: nearly all actives have a fitted effect of over 30% in size)
# Method in brief: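 Beta-lactamase reporter under UAS control in HEK293H PPARg-bla cells; compound treatment 17 h at 37C. Read-out: fluorescence intensity after 1 h room-temperature incubation with LiveBLAzer B/G FRET substrate.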
# [18] = biological target: Estrogen receptor (Homo sapiens) (UniProt P03372); assay: qHTS assay to identify small molecule antagonists of the estrogen receptor alpha (ER-alpha) signaling pathway (AID 743069; active means well fitted curve in the direction sought with a large enough effect in the signal ratio in the repeat runs, not every such curve was filed as active; inconclusive means weak or mixed curves, or effect the other way; inactive means no such curve, though single readings can be large or run the other way; the % refers to the signal ratio)
# Method in brief: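 ER-alpha-UAS-bla GripTite HEK293 line; 2% charcoal-stripped FBS overnight; plated, 4 hr 37C/5% CO2; cpd in DMSO + 17beta-estradiol, 18 hr 37C; LiveBLAzer B/G FRET substrate 2 hr RT; fluorescence intensity.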
# [19] = biological target: Estrogen receptor (Homo sapiens) (UniProt P03372); assay: qHTS assay to identify small molecule agonists of the estrogen receptor alpha (ER-alpha) signaling pathway using the BG1 cell line (AID 743079); settings: BG1Luc4E2 cells, ERE-luciferase agonist, 22 h; further: nearly all actives have a fitted effect of over 20% in size; further: potency means the concentration at half of the fitted maximal effect
structure (smiles),measurement,setting,value
CCc1cc2c(s1)-n1c(C)nnc1CN=C2c1ccccc1Cl,Potency,[1],inactive
same,Potency,[2],inactive
same,outcome,[3],inactive
same,Potency,[4],inactive
same,Potency,[5],11.9 µM (active)
same,Potency,Aromatase (Homo sapiens),inactive
same,Potency,[6],inactive
same,Potency,[7],inactive
same,outcome,[8],inactive
same,outcome,[9],inactive
same,Potency,[10],inactive
same,Potency,[11],inactive
same,Potency,[12],inactive
same,Potency,[13],inactive
same,outcome,[14],inactive
CC1=NNC(=O)N(/N=C/c2cccnc2)C1,Potency,[1],inactive
same,Potency,[2],inactive
same,outcome,[3],inactive
same,Potency,[15],inactive
same,Potency,Aromatase (Homo sapiens),inactive
same,Potency,[6],inactive
same,outcome,[8],inactive
same,outcome,[9],inactive
same,Potency,[10],inactive
same,Potency,[11],inactive
same,Potency,[12],inactive
same,Potency,[13],inactive
same,outcome,[14],inactive
N#CC(O)c1ccccc1 (stereo not drawn),Potency,[16],inactive
same,Potency,[2],inactive
same,outcome,[3],inactive
same,Potency,[15],inactive
same,Potency,Aromatase (Homo sapiens),inactive
same,Potency,[6],inactive
same,outcome,[8],inactive
same,outcome,[9],inactive
same,Potency,[17],inactive
same,Potency,[10],inactive
same,Potency,[11],inactive
same,Potency,[12],inactive
same,Potency,[13],inactive
same,outcome,[14],inactive
CN1C(=S)CN=C(c2ccccc2)c2cc(Cl)ccc21,Potency,[1],inactive
same,Potency,[2],inactive
same,outcome,[3],inactive
same,Potency,[4],inactive
same,Potency,[5],13.3 µM (active)
same,Potency,[15],inactive
same,Potency,Aromatase (Homo sapiens),inactive
same,Potency,[6],inactive
same,Potency,[7],inactive
same,outcome,[8],inactive
same,Potency,[17],inactive
same,Potency,[10],inactive
same,Potency,[11],inactive
same,Potency,[13],inactive
same,outcome,[14],inactive
COC(=O)C1=CCCN(C)C1,Potency,[1],inactive
same,Potency,[18],inactive
same,outcome,[3],inactive
same,Potency,[4],inactive
same,activation,[19]; at 70.3 µM (top of the series),0.989%
same,Potency,[15],inactive
same,Potency,Aromatase (Homo sapiens),inactive
same,Potency,[6],inactive
same,Potency,[7],inactive
same,outcome,[8],inactive
same,outcome,[9],inactive
same,Potency,[10],inactive
same,Potency,[11],inactive
same,Potency,[12],inactive
same,Potency,[13],inactive
same,outcome,[14],inactive
C#C[C@]1(O)C=C[C@H]2[C@@H]3CCC4=CC(=O)CC[C@@H]4[C@H]3CC[C@@]21CC,Potency,[16],11.9 µM (active)
same,Potency,[2],inactive
same,outcome,[3],inactive
same,Potency,[4],0.535 µM [inconclusive] (active)
same,Potency,[19],0.168 µM (active)
same,Potency,[15],inactive
same,Potency,Aromatase (Homo sapiens),inactive
same,Potency,[6],inactive
same,Potency,[7],inactive
same,outcome,[8],inactive
same,Potency,[10],inactive
same,Potency,[12],inactive
same,Potency,[13],inactive
same,outcome,[14],inactive
CC(C)CC#N,Potency,[1],inactive
same,Potency,[18],inactive
same,outcome,[3],inactive
same,Potency,[4],inactive
same,activation,[19]; at 95 µM (top of the series),6.55%
same,Potency,[15],inactive
same,Potency,Aromatase (Homo sapiens),inactive
same,Potency,[6],inactive
same,Potency,[7],inactive
same,outcome,[8],inactive
same,outcome,[9],inactive
same,Potency,[17],inactive
same,Potency,[10],inactive
same,Potency,[11],inactive
same,Potency,[12],inactive
same,Potency,[13],inactive
same,outcome,[14],inactive
COC(=O)c1ccccc1S(=O)(=O)NC(=O)Nc1nc(C)cc(C)n1,Potency,[1],inactive
same,Potency,[2],inactive
same,outcome,[3],inactive
same,Potency,[15],inactive
same,Potency,Aromatase (Homo sapiens),inactive
same,Potency,[6],inactive
same,Potency,[7],inactive
same,outcome,[8],inactive
same,outcome,[9],inactive
same,Potency,[17],inactive
same,Potency,[10],inactive
same,Potency,[11],inactive
same,Potency,[13],inactive
CCN(CC)CCOC(=O)C(C)(c1ccccc1)c1ccccc1,Potency,[1],26.6 µM (active)
same,Potency,[2],inactive
same,outcome,[3],inactive
same,Potency,Aromatase (Homo sapiens),inactive
same,Potency,[6],inactive
same,outcome,[9],inactive
same,Potency,[17],inactive
same,Potency,[10],inactive
same,Potency,[11],inactive
same,Potency,[12],inactive
same,Potency,[13],inactive
same,outcome,[14],inactive
CC(Oc1ccc(Oc2ncc(C(F)(F)F)cc2Cl)cc1)C(=O)O (stereo not drawn),Potency,[1],inactive
same,Potency,[2],inactive
same,outcome,[3],inactive
same,Potency,[4],inactive
same,Potency,[5],inactive
same,Potency,[15],inactive
same,Potency,[6],inactive
same,Potency,[7],inactive
same,outcome,[8],inactive
same,Potency,[10],inactive
same,Potency,[13],inactive
same,outcome,[14],inactive
Cc1ccccc1CO[C@@H]1C[C@@]2(C(C)C)CC[C@]1(C)O2,Potency,[1],inactive
same,Potency,[2],inactive
same,outcome,[3],inactive
same,Potency,[15],inactive
same,Potency,[6],inactive
same,outcome,[8],inactive
same,outcome,[9],inactive
same,Potency,[17],inactive
same,Potency,[10],inactive
same,Potency,[11],inactive
same,Potency,[12],inactive
same,outcome,[14],inactive
N#CC(Cl)(Cl)Cl,Potency,[16],inactive
same,Potency,[2],inactive
same,Potency,[18],inactive
same,outcome,[3],inactive
same,Potency,[4],inactive
same,activation,[19]; at 70.3 µM (top of the series),-6.23%
same,Potency,[15],inactive
same,Potency,Aromatase (Homo sapiens),inactive
same,Potency,[6],inactive
same,Potency,[7],inactive
same,outcome,[8],inactive
same,outcome,[9],inactive
same,Potency,[17],inactive
same,Potency,[10],inactive
same,Potency,[11],inactive
same,Potency,[12],inactive
same,outcome,[14],inactive
Nc1ccccc1Cl,Potency,[16],inactive
same,Potency,[2],inactive
same,Potency,[18],inactive
same,outcome,[3],inactive
same,Potency,[4],inactive
same,activation,[19]; at 70.3 µM (top of the series),-8.6%
same,Potency,[15],inactive
same,Potency,Aromatase (Homo sapiens),inactive
same,Potency,[6],inactive
same,Potency,[7],inactive
same,outcome,[8],inactive
same,outcome,[9],inactive
same,Potency,[17],inactive
same,Potency,[10],inactive
same,Potency,[11],inactive
same,Potency,[12],inactive
CCNc1nc(NC(C)C)nc(OC)n1,Potency,[1],inactive
same,Potency,[2],inactive
same,outcome,[3],inactive
same,Potency,[15],inactive
same,Potency,Aromatase (Homo sapiens),inactive
same,outcome,[8],inactive
same,outcome,[9],inactive
same,Potency,[10],inactive
same,Potency,[11],inactive
same,Potency,[12],inactive
same,Potency,[13],inactive
same,outcome,[14],inactive
COCC(=O)N(c1c(C)cccc1C)N1CCOC1=O,Potency,[1],inactive
same,Potency,[2],inactive
same,outcome,[3],inactive
same,Potency,[15],inactive
same,Potency,Aromatase (Homo sapiens),inactive
same,Potency,[6],inactive
same,outcome,[8],inactive
same,Potency,[11],inactive
same,Potency,[13],inactive
same,outcome,[14],inactive
